The results in this text go back to ChEMBL document CHEMBL3988442, “University of Dundee, Small-Polar-MMV Screening Library” (2021).

For some of these results: Entries with a potency or affinity are not part of this list.

Holding throughout (parameters): scale not given: direction of the effect not stated beside the values
The target in experiment [1] is Protein translocase subunit SecA (Escherichia coli (strain K12)) (UniProt P10408). Nature of the experiment: Assay to Identify E. coli SecA ATPase Inhibitors. Format: functional. The following applies: 30 µM.
Experiment [2] addresses T1, Ubiquitin-activating enzyme e1, putative (Leishmania donovani (strain BPK282A1)) (UniProt E9BSI1).
T1 sequence (whole entry): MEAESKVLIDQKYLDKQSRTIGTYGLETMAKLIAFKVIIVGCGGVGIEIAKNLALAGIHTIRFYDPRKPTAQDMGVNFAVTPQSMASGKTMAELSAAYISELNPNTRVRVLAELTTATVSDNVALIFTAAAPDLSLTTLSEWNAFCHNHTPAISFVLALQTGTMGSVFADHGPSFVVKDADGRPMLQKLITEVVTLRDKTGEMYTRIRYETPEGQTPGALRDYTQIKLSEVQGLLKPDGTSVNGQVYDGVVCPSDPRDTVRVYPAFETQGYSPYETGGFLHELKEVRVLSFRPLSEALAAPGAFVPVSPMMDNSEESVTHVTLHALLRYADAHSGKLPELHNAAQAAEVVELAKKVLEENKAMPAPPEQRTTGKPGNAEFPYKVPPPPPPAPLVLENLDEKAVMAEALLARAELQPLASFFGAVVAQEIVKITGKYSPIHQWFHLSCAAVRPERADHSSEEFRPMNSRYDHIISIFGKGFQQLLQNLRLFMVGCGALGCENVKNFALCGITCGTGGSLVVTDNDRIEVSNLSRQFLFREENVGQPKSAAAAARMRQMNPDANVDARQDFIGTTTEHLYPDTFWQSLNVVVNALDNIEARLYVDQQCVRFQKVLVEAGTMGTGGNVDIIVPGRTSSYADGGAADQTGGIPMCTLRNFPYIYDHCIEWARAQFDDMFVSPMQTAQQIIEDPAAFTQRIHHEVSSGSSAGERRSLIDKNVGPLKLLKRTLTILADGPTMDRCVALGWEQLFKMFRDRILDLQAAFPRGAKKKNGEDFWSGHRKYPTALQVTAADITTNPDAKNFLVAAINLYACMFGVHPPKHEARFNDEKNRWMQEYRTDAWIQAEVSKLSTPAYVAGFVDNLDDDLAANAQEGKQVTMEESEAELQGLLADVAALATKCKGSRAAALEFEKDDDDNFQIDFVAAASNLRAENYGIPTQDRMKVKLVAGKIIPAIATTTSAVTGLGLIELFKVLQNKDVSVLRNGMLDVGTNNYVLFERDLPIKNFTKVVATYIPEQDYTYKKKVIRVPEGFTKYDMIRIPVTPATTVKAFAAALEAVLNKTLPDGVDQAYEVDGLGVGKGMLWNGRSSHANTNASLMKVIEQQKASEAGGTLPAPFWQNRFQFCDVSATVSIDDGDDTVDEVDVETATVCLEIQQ
Nature of the experiment: Leishmania donovani Ubiquitin Activating Enzyme (LdE1). Format: functional. The conditions noted are these: 30 µM.

Experiment [3] addresses AMP-activated protein kinase, AMPK (Homo sapiens) (UniProt P54646+O43741+P54619+Q9UGJ0+Q9Y478+Q13131+Q9UGI9). Kind of experiment: AMP-dependent Kinase enzyme assay. An in vitro enzyme assay that detects ADP turnover that is directly proportional to AMPK activity. This uses naive AMPK that is activated during the assay with MK-8722. The following applies: 30 µM. In kind it is functional.

For experiment [4], the target named is Sialic acid-binding Ig-like lectin 9 (Homo sapiens) (UniProt Q9Y336). Nature of the experiment: Hs-Siglec9 ALPHAscreen SOP 20170721. The conditions noted are these: 10 µM. A general note: Alpha assays give light when donor and acceptor beads are brought close together.
Experiment [5] deals with Trypanosoma cruzi. Nature of the experiment: Trypanosoma cruzi phosphomannomutase and mannose-1-phosphate guanylyltransferase assay. The following applies: 10 µM. Format: functional.
The target of experiment [6] is T2, Arginase-2, mitochondrial (Homo sapiens) (UniProt P78540).
T2 sequence (whole entry): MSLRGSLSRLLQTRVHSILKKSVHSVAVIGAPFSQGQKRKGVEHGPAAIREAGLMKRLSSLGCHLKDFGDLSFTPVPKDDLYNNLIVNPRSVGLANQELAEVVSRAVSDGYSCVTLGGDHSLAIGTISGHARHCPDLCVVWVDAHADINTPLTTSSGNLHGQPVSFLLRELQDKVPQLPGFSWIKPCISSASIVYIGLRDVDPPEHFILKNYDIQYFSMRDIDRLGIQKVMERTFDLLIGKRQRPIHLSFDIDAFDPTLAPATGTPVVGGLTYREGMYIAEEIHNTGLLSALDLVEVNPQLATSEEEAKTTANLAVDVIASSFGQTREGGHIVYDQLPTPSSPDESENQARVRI
Nature of the experiment: in vitro enzyme assay to detect the production of urea directly proportional to the activity of Arginase II. Note: in the data most compounds retested in dose-response had high values. In kind it is functional. The following applies: 33.3 µM.

Experiment [7] addresses T3, Proteasome subunit beta (Trypanosoma cruzi) (UniProt O96673).
T3 sequence (whole entry): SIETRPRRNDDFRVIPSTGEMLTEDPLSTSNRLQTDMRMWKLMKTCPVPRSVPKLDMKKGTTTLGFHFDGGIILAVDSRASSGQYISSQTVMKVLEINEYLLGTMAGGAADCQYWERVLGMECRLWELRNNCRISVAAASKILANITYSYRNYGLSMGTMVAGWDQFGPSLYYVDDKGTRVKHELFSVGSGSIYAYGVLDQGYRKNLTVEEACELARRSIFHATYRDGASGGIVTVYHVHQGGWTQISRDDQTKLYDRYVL
Kind of experiment: Trypanosoma cruzi proteasome chymotrypsin-like activity (TcProtChymo) assay. Note: in the data most compounds retested in dose-response had high values. Format: functional. The conditions noted are these: 9.37 µM.

The species entered for experiment [8] is Homo sapiens. Nature of the experiment: To identify inhibition of the IFN signalling (Jak-Stat) pathway via expression of an eGFP reporter gene under the control of an IFN-stimulated response element (ISRE) containing MxA promoter. Format: functional. The following applies: 30 µM. (In general: A reporter such as luciferase makes a cellular process visible.)

Experiment [9] deals with T4, Tyrosyl-tRNA synthetase, putative (Trypanosoma cruzi (strain CL Brener)) (UniProt Q4DSP6).
T4 sequence (whole entry): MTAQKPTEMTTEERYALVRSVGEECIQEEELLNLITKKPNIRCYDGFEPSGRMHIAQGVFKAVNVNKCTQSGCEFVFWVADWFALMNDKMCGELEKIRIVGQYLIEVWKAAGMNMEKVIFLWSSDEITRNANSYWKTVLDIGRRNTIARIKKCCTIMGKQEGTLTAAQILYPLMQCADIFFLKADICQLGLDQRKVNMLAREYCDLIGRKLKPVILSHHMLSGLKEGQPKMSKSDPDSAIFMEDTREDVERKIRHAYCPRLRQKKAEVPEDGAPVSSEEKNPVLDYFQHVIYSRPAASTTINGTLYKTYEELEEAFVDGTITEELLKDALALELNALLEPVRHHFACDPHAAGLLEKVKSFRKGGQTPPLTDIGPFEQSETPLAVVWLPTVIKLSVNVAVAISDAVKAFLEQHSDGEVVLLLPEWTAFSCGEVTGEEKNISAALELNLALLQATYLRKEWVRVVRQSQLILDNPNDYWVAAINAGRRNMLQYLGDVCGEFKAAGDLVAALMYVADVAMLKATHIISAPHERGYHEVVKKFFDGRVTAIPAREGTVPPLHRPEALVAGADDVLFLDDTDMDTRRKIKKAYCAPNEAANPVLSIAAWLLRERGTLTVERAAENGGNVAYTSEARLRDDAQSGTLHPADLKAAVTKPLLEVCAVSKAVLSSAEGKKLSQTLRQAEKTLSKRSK
Nature of the experiment: Trypanosoma cruzi tyrosyl tRNA synthetase (TcYRS) _High Tyrosine SOP. Note: in the data most compounds retested in dose-response had high values. Format: functional. The conditions noted are these: 30 µM.

For experiment [10], the target named is T4, Tyrosyl-tRNA synthetase, putative (Trypanosoma cruzi (strain CL Brener)). Nature of the experiment: Trypanosoma cruzi tyrosyl tRNA synthetase (TcYRS) SOP. In kind it is functional. The conditions noted are these: 30 µM.
Experiment [11] deals with Chromo domain-containing protein 1 (Saccharomyces cerevisiae (strain ATCC 204508 / S288c) (Baker's yeast)) (UniProt P32657). Nature of the experiment: ScCHD-1 Enzyme Inhibition Assay. Note: in the data most compounds retested in dose-response had high values. In kind it is functional. The following applies: 30 µM.
Sequence of Chromo domain-containing protein 1 (Saccharomyces cerevisiae (strain ATCC 204508 / S288c) (Baker's yeast)) (P32657 whole entry, the tested form may be a part): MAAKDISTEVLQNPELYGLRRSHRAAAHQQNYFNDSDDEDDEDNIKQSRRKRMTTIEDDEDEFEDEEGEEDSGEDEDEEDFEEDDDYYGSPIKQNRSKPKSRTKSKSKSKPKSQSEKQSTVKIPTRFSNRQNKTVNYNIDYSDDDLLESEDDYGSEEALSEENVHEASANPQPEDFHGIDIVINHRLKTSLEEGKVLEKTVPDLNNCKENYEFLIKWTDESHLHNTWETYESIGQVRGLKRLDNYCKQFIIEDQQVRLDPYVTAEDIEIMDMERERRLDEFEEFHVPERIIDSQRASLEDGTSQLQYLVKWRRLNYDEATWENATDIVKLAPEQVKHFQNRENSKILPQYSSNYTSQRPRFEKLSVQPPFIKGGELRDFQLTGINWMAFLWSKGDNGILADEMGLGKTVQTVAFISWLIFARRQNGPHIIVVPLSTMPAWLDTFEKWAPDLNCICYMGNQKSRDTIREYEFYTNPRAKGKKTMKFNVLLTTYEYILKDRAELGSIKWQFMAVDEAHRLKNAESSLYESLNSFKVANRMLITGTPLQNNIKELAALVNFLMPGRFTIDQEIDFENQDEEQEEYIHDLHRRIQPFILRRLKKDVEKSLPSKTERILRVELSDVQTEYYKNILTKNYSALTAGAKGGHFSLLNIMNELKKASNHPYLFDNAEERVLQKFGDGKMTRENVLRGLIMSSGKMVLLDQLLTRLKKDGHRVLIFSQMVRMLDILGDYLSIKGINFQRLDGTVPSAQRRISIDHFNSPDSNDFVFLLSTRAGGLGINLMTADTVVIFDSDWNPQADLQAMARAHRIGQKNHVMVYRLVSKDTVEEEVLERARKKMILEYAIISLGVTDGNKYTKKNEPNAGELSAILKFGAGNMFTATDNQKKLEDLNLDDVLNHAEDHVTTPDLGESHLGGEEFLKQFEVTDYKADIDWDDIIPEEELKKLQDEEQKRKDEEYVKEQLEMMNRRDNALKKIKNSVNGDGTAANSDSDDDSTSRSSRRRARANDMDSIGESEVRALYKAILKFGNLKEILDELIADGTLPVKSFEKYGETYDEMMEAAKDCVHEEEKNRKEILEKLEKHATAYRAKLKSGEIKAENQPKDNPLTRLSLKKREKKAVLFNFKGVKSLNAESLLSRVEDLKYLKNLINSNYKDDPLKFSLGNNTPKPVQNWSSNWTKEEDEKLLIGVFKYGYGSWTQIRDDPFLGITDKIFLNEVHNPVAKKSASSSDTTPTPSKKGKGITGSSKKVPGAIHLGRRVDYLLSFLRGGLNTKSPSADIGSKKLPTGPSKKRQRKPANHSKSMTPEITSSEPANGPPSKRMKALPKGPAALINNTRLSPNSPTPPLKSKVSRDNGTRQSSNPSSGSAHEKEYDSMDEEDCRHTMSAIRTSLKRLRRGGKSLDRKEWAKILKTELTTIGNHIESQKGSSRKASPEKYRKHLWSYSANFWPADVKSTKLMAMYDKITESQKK

Sequence of Sialic acid-binding Ig-like lectin 9 (Homo sapiens) (Q9Y336 whole entry): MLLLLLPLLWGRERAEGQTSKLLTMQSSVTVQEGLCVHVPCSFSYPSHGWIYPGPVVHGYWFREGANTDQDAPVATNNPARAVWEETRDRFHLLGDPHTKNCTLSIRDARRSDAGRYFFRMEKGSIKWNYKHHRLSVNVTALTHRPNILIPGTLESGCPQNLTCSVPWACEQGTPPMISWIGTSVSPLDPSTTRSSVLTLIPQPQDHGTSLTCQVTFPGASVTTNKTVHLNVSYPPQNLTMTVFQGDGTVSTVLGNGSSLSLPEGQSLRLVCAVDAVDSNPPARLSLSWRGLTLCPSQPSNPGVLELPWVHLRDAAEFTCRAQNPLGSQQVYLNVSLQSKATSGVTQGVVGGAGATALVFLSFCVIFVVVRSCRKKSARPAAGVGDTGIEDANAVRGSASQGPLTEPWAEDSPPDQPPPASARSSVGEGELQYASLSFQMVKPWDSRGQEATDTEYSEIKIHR
Sequence of Protein translocase subunit SecA (Escherichia coli (strain K12)) (P10408 whole entry): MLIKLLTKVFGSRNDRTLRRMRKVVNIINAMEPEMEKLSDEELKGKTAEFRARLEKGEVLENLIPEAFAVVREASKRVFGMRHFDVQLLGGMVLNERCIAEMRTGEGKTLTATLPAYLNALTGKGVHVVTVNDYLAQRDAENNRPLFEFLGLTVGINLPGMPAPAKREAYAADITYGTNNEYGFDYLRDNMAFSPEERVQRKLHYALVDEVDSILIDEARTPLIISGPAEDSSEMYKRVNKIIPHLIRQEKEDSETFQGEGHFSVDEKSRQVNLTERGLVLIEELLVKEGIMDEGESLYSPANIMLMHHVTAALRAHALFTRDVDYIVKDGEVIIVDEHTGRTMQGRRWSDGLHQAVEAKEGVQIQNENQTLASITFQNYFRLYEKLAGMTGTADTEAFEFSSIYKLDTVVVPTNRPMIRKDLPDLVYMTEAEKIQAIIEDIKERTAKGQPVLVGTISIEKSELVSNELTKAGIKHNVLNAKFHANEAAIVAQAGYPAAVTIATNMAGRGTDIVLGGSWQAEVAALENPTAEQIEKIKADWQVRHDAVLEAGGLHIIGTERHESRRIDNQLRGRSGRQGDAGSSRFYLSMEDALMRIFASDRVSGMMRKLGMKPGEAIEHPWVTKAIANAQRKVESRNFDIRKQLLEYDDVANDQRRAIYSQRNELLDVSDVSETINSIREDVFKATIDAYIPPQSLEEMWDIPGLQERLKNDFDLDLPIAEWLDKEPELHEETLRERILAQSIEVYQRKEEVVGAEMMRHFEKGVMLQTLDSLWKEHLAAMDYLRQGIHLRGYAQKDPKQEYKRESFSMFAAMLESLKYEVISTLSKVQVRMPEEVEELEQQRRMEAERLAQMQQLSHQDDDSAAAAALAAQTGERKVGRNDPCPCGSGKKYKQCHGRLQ

Take `O=C([C@H]1CN(CCc2ccccc2)C[C@H]2OCC[C@@H]12)N1CCCO1`: the Percent Effect in [1] was -5.74%; in experiment [2], 18.7%; in experiment [3] it was -7.7%; in experiment [4], -0.861%; in [5], 6.37%; in experiment [6], -46.1%. Further, the Percent Effect in [7] was 11.6%; in experiment [8], 4.24%; in experiment [9] it was 2.08%; in experiment [10] it was 15%; in [11], -7.28%.
In the case of `CC(C)(NCC(=O)NCC(F)(F)F)c1ccc2c(c1)OCCO2`, the Percent Effect in experiment [1] is -1.45%; in [2] it was 13.5%; in experiment [3] it was -7.25%; in experiment [4], 1.31%; in experiment [5] it was -4.06%; in experiment [6] it was 17.2%. The Percent Effect in experiment [7] was 16%; in experiment [8] it was 5.37%; in experiment [9], 1.48%; in [10], 18.5%; in [11] it was -4.3%.
In the case of `CCn1cc(NC(=O)NCC(O)CN2CCCCC2)cn1` (stereo unspecified), the Percent Effect was -2.01% in experiment [1]; 5.2% in experiment [2]; 2.67% in experiment [3]; 12.4% in [4]; 1.27% in experiment [5]; 4% in experiment [6]. For the same compound, the Percent Effect in experiment [7] was 0.404%; in experiment [8], 15.9%; in experiment [9] it was 0%; in [10] it was 2.35%; in experiment [11] it was -9.62%.
With `O=C(CCOCc1ccccc1)N1CCCC1c1noc(C2CC2)n1` (stereo unspecified), the Percent Effect was -0.0528% in [1]; 21.6% in [2]; -9.42% in experiment [3]; 3.05% in experiment [4]; 1.23% in [5]; -10.4% in [6]. The Percent Effect was 5.22% in [7]; 4.41% in [8]; -23.1% in experiment [9]; 25.9% in [10]; -10% in experiment [11].
As to `Cc1cc(C(=O)N2CCCC2c2nnc3n2CCCCC3)no1` (stereo unspecified), the Percent Effect is -2.02% in [1]; 6.94% in experiment [2]; -6.41% in [3]; -2.93% in experiment [4]; 0.291% in experiment [5]; 2.21% in experiment [6]. The Percent Effect in [7] was 21.1%; in experiment [8], -18.8%; in [9], 6.32%; in experiment [10], 12.8%; in [11], -5.42%.
For `Cc1ccc(CC(=O)NC(C)C(=O)N2CCS(=O)(=O)CC2)cc1` (stereo unspecified), the Percent Effect is -6.49% in experiment [1]; 0% in [2]; -3.26% in experiment [3]; 4.88% in [4]; -2.9% in experiment [5]; -1.91% in experiment [6]. Further, the Percent Effect in experiment [7] is 10.2%; in experiment [8] it was 1.44%; in experiment [9] it was 3.7%; in experiment [10], 2.44%; in experiment [11], -3.12%.
In the case of `Cc1cc(CC(=O)N2CCCC2c2nc(C(C)C)no2)on1` (stereo unspecified), the Percent Effect in experiment [1] was -3.03%; in experiment [2], 20.8%; in experiment [3], -13.1%; in [4], 26.8%; in experiment [5] it was 8.84%; in [6], 3.97%. Besides, the Percent Effect was 18.8% in [7]; 5.27% in experiment [8]; 6.32% in experiment [9]; 15.4% in experiment [10]; -9.95% in experiment [11].
As for `Cc1nnc(N2CC[C@H]3C[C@H](C(=O)N4CCOCC4)O[C@H]3C2)s1`, the Percent Effect in experiment [1] was -2.55%; in experiment [2] it was 0%; in [3], 5.32%; in [4], 2.05%; in experiment [5], 0.0978%; in experiment [6] it was -0.955%. In addition, the Percent Effect in experiment [7] was 14.6%; in experiment [8], -19.4%; in experiment [9], 1.08%; in experiment [10], 5.13%; in experiment [11] it was 1.53%.
Consider `Cc1nc(CN2C(=O)COC3(CCN(Cc4ccco4)CC3)C2C)cs1` (stereo unspecified), for which the Percent Effect is -3.92% in experiment [1]; 2.74% in experiment [2]; 3.27% in experiment [3]; 2.66% in [4]; -3.37% in experiment [5]; -3.19% in experiment [6]. Also, the Percent Effect in experiment [7] is 15.8%; in experiment [8], 2.79%; in experiment [9], 3.12%; in experiment [10], 6.17%; in experiment [11], -2.61%.
With `CCc1nnsc1C(=O)NC1CCN(c2ccccn2)CC1`, the Percent Effect in [1] is -1.79%; in [2] it was 18.9%; in experiment [3], 1.62%; in experiment [4], 8.18%; in [5] it was 5.38%; in experiment [6] it was 21.1%. The Percent Effect was 15% in [7]; 15.5% in experiment [8]; 3.23% in [9]; 16.1% in [10]; -7.21% in experiment [11].
Regarding `CCOc1ccc(C#N)cc1NCC(=O)Nc1cc(C)no1`, the Percent Effect in experiment [1] is -6.06%; in experiment [2] it was 17.7%; in [3], -5.05%; in [4] it was -0.0832%; in [5], 3.68%; in experiment [6], -7.99%. Moreover, the Percent Effect is 4.34% in [7]; -2.7% in [8]; 3.45% in experiment [9]; -130% in [10]; -5.12% in experiment [11].
